Active and inactive are the calls of the source. Rule for the calls: active = hit-call score of the fitted dose curve at least 0.9, where 1 is the maximum; inactive = score below 0.9.
Read-out: E-selectin (Homo sapiens) (UniProt P16581)
Assay: BSK_LPS_Eselectin: BioMAP Diversity Plus: LPS Assay for Eselectin Biomarker Activity (AID 2283077)
Conditions: primary human HUVEC with PBMC; actives raise or lower the signal
Summary of the method: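 E-selectin ELISA on LPS-stimulated endothelial cell/PBMC co-cultures, read 24 h post-treatment; gains and losses fitted against DMSO. Parallel SRB staining (0.1% SRB after 10% TCA fixation, 560 nm) flags overt cytotoxicity.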

Sequence of E-selectin (Homo sapiens) (P16581 whole entry, looked up): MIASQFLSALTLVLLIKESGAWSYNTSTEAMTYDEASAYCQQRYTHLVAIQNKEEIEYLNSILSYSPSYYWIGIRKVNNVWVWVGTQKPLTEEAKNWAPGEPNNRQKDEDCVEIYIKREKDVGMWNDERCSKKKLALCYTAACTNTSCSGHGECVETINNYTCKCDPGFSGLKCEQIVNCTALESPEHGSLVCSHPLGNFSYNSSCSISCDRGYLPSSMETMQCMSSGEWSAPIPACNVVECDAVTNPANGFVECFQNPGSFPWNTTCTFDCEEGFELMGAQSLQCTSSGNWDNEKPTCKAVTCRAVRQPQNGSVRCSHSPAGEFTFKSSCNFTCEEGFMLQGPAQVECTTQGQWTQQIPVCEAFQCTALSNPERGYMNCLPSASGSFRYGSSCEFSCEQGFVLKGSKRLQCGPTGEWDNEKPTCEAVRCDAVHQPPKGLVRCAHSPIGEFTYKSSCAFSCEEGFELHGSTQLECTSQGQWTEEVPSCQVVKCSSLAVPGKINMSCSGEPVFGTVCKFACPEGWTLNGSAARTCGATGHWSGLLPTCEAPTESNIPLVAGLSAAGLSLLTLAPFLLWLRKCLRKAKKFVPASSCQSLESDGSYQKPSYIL

| SMILES | outcome | AC50 |
| --- | --- | --- |
| N#CC(Br)Br | inactive |  |
| OCCOCCO | inactive |  |
| O=C(N[C@H](c1ccccc1)[C@@H]1CN2CCC1CC2)c1c(Cl)ccc(C(F)(F)F)c1Cl | inactive |  |
| COP(=S)(OC)SCN1C(=O)c2ccccc2C1=O | inactive |  |
| C=CCc1ccc2c(c1)OCO2 | inactive |  |
| O=C(Nc1ccccc1)c1ccccc1I | inactive |  |
| c1ccc(N=Nc2ccccc2)cc1 | inactive |  |
| C1=Cc2cccc3cccc1c23 | inactive |  |
| CS(=O)(=O)NC(=O)c1cc(Oc2ccc(C(F)(F)F)cc2Cl)ccc1[N+](=O)[O-] | inactive |  |
| Oc1ccccc1Cl | inactive |  |
| CO[C@@H]1[C@H](OC(=O)NC(=O)CCl)CC[C@]2(CO2)[C@H]1[C@@]1(C)O[C@@H]1CC=C(C)C |  | 9.98 µM (active) |
| CC(C)(C)OOC(=O)c1ccccc1 | inactive |  |
| [As]#[In] | inactive |  |
| Nc1ccc(N=Nc2ccccc2)cc1 | inactive |  |
| c1ccc2c(c1)-c1cccc3cccc-2c13 | inactive |  |
| CC(C)(OOC(C)(C)c1ccccc1)c1ccccc1 |  | 34 µM (active) |
| ClC1=C(Cl)[C@]2(Cl)[C@H]3[C@H]([C@@H]4C=C[C@H]3C4)[C@@]1(Cl)C2(Cl)Cl |  | 33.5 µM (active) |
| O=[N+]([O-])c1ccc(Oc2ccc(Cl)cc2Cl)cc1 | inactive |  |
| CCC[CH2][Sn]([Cl])([CH2]CCC)[CH2]CCC |  | 0.148 µM (active) |
| CN(C)c1ccccc1 | inactive |  |
| COC(=O)c1ccccc1N | inactive |  |
| CN(C)c1ccc(C(=O)c2ccc(N(C)C)cc2)cc1 | inactive |  |
| Cc1cc(N=Nc2ccccc2C)ccc1N | inactive |  |
| C[N+](C)(C)CC1CO1 (centres undefined) | inactive |  |
